Screening results: PubChem, several laboratories
Autofluor counter: counter-screen for toxin protease inhibitors: compound fluorescence | compound autofluorescence counterscreen, microsphere flow cytometry; active compounds read high | fluorescence intensity (no concentration beside the values) | actives 3.1% (n = 360,000) | AID 624483; in the data active = fluorescence intensity above about 16000; inconclusive = no clear call, values can overlap the other calls
BoNT F protease: BoNT F light chain protease inhibition | AID 588497 | Multiplex microsphere protease cleavage assay, flow cytometry | actives 0.22% (n = 360,000) | inhibition, % at 10 µM; in the data active = inhibition above about 35%, passing the limit was not always enough; inconclusive = no clear call, values can overlap the other calls; also: plate controls were buffer without enzyme for full effect and enzyme alone for no effect
BJeLR viability: kills HRASV12-expressing BJeLR cells | AID 1554 | actives 0.17% (n = 300,000) | inhibition, % (test concentration not listed) | BJeLR (HRASV12) viability, CellTiter-Glo ATP luminescence, 48 h; in the data active = inhibition above about 50%; inconclusive = no clear call, values can overlap the other calls
Anthrax LF prot: anthrax lethal factor protease inhibition; P15917; multiplex microsphere protease cleavage assay, LF; inhibition, % at 10 µM; actives 0.12% (n = 360,000); also: plate controls were buffer without enzyme for full effect and enzyme alone for no effect
BoNT-A LC inh2: blocks Botulinum neurotoxin A light chain protease. multiplex microsphere protease substrate cleavage, flow cytometry. inhibition, % at 10 µM. actives 0.17% (n = 360,000); also: plate controls were buffer without enzyme for full effect and enzyme alone for no effect
* hit, by the source's call; u = inconclusive; x = no result given. The list is not random: actives were taken first. Their share in the collection is about 3.5%. Rule as the data show it, unless noted: active = inhibition above about 30%; inconclusive = no clear call, values can overlap the other calls; inactive = below that.

SMILES	Autofluor counter	BoNT F protease	BJeLR viability	Anthrax LF prot	BoNT-A LC inh2
CC1CN(CCOc2ccc(F)cc2)CC(C)O1 (configuration not stated)	3427	35.5*	-5.3	2.1	-0.4
O=C1OCCC1Sc1nnc(-c2cccc(Br)c2)o1 (configuration not stated)	20056*	0.2	2.3	-3.4	1.5
Cc1ccc(NC(=O)CC2SCCNC2=O)cc1Cl (configuration not stated)	23686*	-3.1	-1.2	-4.1	u
Cc1ccc(C(=O)OCC(=O)Nc2ccccc2)cc1NC(=O)c1ccco1	17209*	0.3	-1.8	-3.8	-1.3
CCOC(=O)CSc1nc2c(sc(=S)n2Cc2ccco2)c(=O)n1-c1ccccc1	11224	4.1	14.0	-2.5	-0.2
O=P(Nc1ccccc1)(Nc1ccccc1)Oc1cccc(Cl)c1	17171*	18.5	8.2	-18.1	u
COc1cc([C@H]2[C@@H]3CCCC[C@]3(O)CCN2CC(=O)Nc2ccc(C)cc2)ccc1O	22835*	-4.2	-1.2	-5.4	0.7
CN(CCO)C(=O)CCC(=O)Nc1ccc(S(N)(=O)=O)cc1	17212*	-5.2	6.2	-5.8	-3.4
COc1ccc(NC(=O)CC2C(=O)N(C)C(=S)N2Cc2cccs2)cc1 (configuration not stated)	10968	-21.2	-1.3	0.3	-2.3
O=C(c1cc(-c2cccnc2)nc2ccc(Cl)cc12)N1CCC2(CC1)OCCO2	2027	3.2	-5.0	-0.1	0.8
O=C(CC1SCCNC1=O)Nc1ccc(F)c(Cl)c1 (configuration not stated)	3510	0.9	-6.7	-2.2	0.7
CCCN1CCc2c(sc3nc(SCC)n(-c4ccccc4)c(=O)c23)C1	5969	5.1	15.2	14.8	33.9*
Cc1ccc(C(=O)OCC(=O)Nc2ccc(N(C)C)cc2)cc1NC(=O)c1ccco1	3808	-8.4	4.1	-4.5	-0.1
CCOC(=O)C(C)Sc1cc(CS(=O)(=O)c2ccccc2)nc(-c2ccccc2)n1 (configuration not stated)	20917*	6.3	0.7	-2.6	u
O[C@H]1C[C@H](c2ccc(Cl)cc2)N(CC2CCCCC2)C[C@@H]1n1cc(-c2ccc(F)cc2)nn1	3691	-0.1	x	-1.9	-0.2
COc1ccccc1N1CCN(Cc2ccco2)CC1	7355	10.7	3.8	-2.6	3.1
COc1ccc(CNC(=O)CN2C(=O)C3CCCN3c3ncc(Cl)cc32)cc1 (configuration not stated)	21975*	-0.1	-4.5	-3.2	u
CCCCC(=O)NC(c1ccc(N(C)C)cc1)c1ccc2cccnc2c1O (configuration not stated)	2624	-7.9	57.1*	16.1	-0.8
Cc1ccccc1NC(=O)Nc1nc(C(N)C2CCCCC2)cs1 (configuration not stated)	3149	-42.4	x	-7.6	-1.9
Cc1cc(C(=O)NCc2cccnc2)no1	22225*	2.3	8.5	-3.0	-0.1
Cc1cc(C)n(Cc2ccc(NC(=O)c3c([N+](=O)[O-])c(C)nn3C)cc2)n1	21819*	4.4	-13.3	-2.2	3.5
CC1(C(=O)Nc2ccc3ccccc3c2)CCC(=O)N1CCc1c[nH]c2ccccc12 (configuration not stated)	4226	-0.9	x	-13.1	-0.1
O=C(CCCSc1nc2ccccc2[nH]1)Nc1nnc(-c2ccccc2)o1	22546*	-0.7	-1.0	0.9	u
O=C(CSc1cnc2ccccc2n1)c1ccc(F)cc1	2726	-9.1	0.8	-0.8	0.4
COc1ccc(S(=O)(=O)N2CCC[C@H]2C(=O)N2CCC[C@H]2C(=O)N[C@@H](C)c2ccccc2)cc1C	5367	-3.5	x	-1.4	0.1
SMILES	Autofluor counter	BoNT F protease	BJeLR viability	Anthrax LF prot	BoNT-A LC inh2
Cc1ccc(NC(=O)c2ncn(CCCN(C)CCc3ccccn3)n2)cc1C	3775	-2.5	x	-2.6	-0.1
CC(=NNC(=S)N(Cc1ccccn1)Cc1ccccn1)c1cnccn1	4053	44.9*	x	40.0*	16.3
COC(=O)c1ccc(OC(=O)C2CC(=O)N(c3cccc(C)c3)C2)cc1 (configuration not stated)	16757*	-3.1	2.4	-2.7	u
COc1ccccc1CC(=O)Nc1cc(Cl)ccc1O	18515*	6.3	-14.0	-8.0	u
Cc1ccc(C(=O)CSc2nnc(-c3c[nH]c4ccccc34)o2)cc1	19814*	2.0	-6.8	-6.5	u
CCOC(=O)c1ccc(NC(=O)N(CC)CC)cc1	20244*	-1.1	4.0	0.9	u
Cc1ccc2nc(C3CCN(C(=O)c4ccco4)CC3)[nH]c2c1	23117*	-1.0	3.2	-1.7	0.1
O=C1C=C(O)C(n2cncn2)C(c2ccc3c(c2)OCO3)C1 (configuration not stated)	4870	-3.5	1.8	-2.6	-0.9
Cc1cc(S(=O)(=O)c2ccc(Cl)cc2)nc(S(=O)(=O)c2ccc(Cl)cc2)c1C#N	3613	-0.3	x	-2.3	0.4
COc1cc(NC(=O)N[C@H](C(=O)O)C(C)C)cc(OC)c1	21545*	4.5	-3.8	1.2	1.9
CN1CC(c2ccccc2Cl)C2(COc3ccccc3C2=O)C12C(=O)Nc1ccccc12 (configuration not stated)	20126*	-0.6	-3.6	-0.2	0.5
O=C(Nc1sc2c(c1C(=O)O)CCCCC2)c1cccs1	4271	-0.9	4.2	0.5	-0.4
CC#CCCCC(=O)Nc1cc(OC)nc(OC)n1	22745*	4.0	4.5	-0.6	1.5
CCCCc1c(Cc2cccc(F)c2)ncn1CCc1ccccc1OC	6433	-0.3	x	-5.3	0.2
Cc1cccc(NC(=O)c2cc(=O)n(Cc3ccccc3)c(=O)[nH]2)c1	2395	-2.8	3.6	-2.1	-0.6
CN(C)c1ccc2nc3ccc(=[N+](C)C)cc-3sc2c1	2168	-24.8	x	7.1	31.5*
CCn1c(=O)cc(OCC(=O)Nc2cc(C)ccn2)c2ccccc21	22556*	1.0	-5.1	-1.3	-0.5
Cc1nc(N)nc(N)c1CCCc1ccc(Cl)c(Cl)c1	3852	-24.3	57.1*	-4.5	-3.0
COc1ccc(-c2nc3c4ccccc4ccn3c2Cc2ccccc2)cc1OC	5592	-9.0	x	-2.1	1.3
O=C1NN(CCO)C(=S)Nc2ccccc21	3149	-7.2	x	-4.2	-0.6
O=C(COc1ccc(Cl)cc1Br)N1CCN(c2ncccn2)CC1	u	6.6	x	-0.3	1.3
Cc1ccc(CNC(=O)c2cc3c(s2)CN(Cc2ccccc2)C3)cc1	4281	-6.1	0.9	-3.6	-0.6
O=C(NCc1ccc(-c2nc3ccccc3s2)cc1)c1ccc(Br)o1	2495	3.0	-1.5	-2.1	-0.7
O=C(OC1CSc2nc3ccccc3n2C1)c1ccco1 (configuration not stated)	21891*	-0.3	0.5	-4.6	1.0
CCc1ccc(/C=C2\CN(CC)Cc3c2nc2ccccc2c3C(=O)O)cc1	27805*	9.4	2.5	20.3	15.0
COc1ccc(Cl)cc1NC(=O)CN(C)C(=O)CCC(=O)c1cc(C)sc1C	x	x	11.6	x	x
COc1cccc(-c2ccc(=O)n(CC(=O)Nc3cc4c(cc3NC(C)=O)OCCO4)n2)c1	21027*	-0.9	2.2	1.2	u
O=C(N/N=C/c1ccccc1Cl)c1[nH]c2ccc(Br)cc2c1-c1ccccc1	2420	-2.0	60.5*	1.1	-0.6
COC(=O)c1ccccc1OS(=O)(=O)N(C)C	2026	1.0	7.4	0.9	-0.4
